Experimental data as given in PubChem BioAssay (EPA / NIEHS).
Records with an inconclusive call do not appear. Activity calls are given as the source filed them. How the source made its calls, unless noted: active means hit-call score of the fitted dose curve at least 0.9, where 1 is the maximum; inactive means score below 0.9.

Key:
[1] = read-out: NAD(P)H dehydrogenase [quinone] 1 (NQO1), NQO1 (gene 1728); test: LTEA_HepaRG_NQO1: Life Technologies and Expression Analysis (LTEA) Assay for NAD(P)H dehydrogenase [quinone] 1 (NQO1) using HepaRG (AID 2283526); details: mRNA level, 48 h; actives raise or lower the signal
In short: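 Human HepaRG hepatic cells received chemicals for 48 h in serum-free induction medium with 0.5% DMSO, up to 100 uM. Expression was assessed by TaqMan qRT-PCR against housekeeping controls and fitted bidirectionally against DMSO.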

[2] = read-out: Nuclear factor erythroid 2-related factor 2 (Homo sapiens) (UniProt Q16236); test: LTEA_HepaRG_NFE2L2: Life Technologies and Expression Analysis (LTEA) Assay for Nuclear factor erythroid 2-related factor 2 (NFE2L2) Transcription Factor using HepaRG (AID 2283527); details: mRNA level, 48 h; actives raise or lower the signal
In short: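 Transcript level of NFE2L2 is the read-out, measured by microfluidic TaqMan qRT-PCR and normalized to three housekeeping genes. Human HepaRG cultures received test chemical for 48 h at up to 100 uM in half-log steps. Gain or loss of signal is fitted relative to 0.5% DMSO.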

[3] = read-out: succinate dehydrogenase complex iron sulfur subunit B (SDHB), SDHB (gene 6390); test: LTEA_HepaRG_SDHB: Life Technologies and Expression Analysis (LTEA) Assay for succinate dehydrogenase complex iron sulfur subunit B (SDHB) using HepaRG (AID 2283528); details: mRNA level, 48 h; actives raise or lower the signal
In short: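 Readout is SDHB transcript level by qRT-PCR, normalised to three housekeeping genes and fitted bidirectionally against 0.5% DMSO vehicle. Human HepaRG cells were treated for 48 h at up to 100 uM.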

[4] = read-out: Signal transducer and activator of transcription 3 (Homo sapiens) (UniProt P40763); test: LTEA_HepaRG_STAT3: Life Technologies and Expression Analysis (LTEA) Assay for Signal transducer and activator of transcription (STAT3) using HepaRG (AID 2283529); details: mRNA level, 48 h; actives raise or lower the signal
In short: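 Read-out is STAT3 mRNA level by qRT-PCR, normalized to three housekeeping genes, in human HepaRG liver cells treated for 48 h. Concentrations ran from 100 uM downward in half-log steps; curves were fitted for gain or loss relative to 0.5% DMSO.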

[5] = read-out: solute carrier (SLCO1B1), SLCO1B1 (gene 10599); test: LTEA_HepaRG_SLCO1B1: Life Technologies and Expression Analysis (LTEA) Assay for solute carrier (SLCO1B1) using HepaRG (AID 2283530); details: mRNA level, 48 h; actives raise or lower the signal
In short: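 SLCO1B1 transcript levels were quantified by TaqMan qRT-PCR using three housekeeping genes for normalization. This followed 48 h chemical exposure (100 uM top, half-log, 8 points, 0.5% DMSO) of HepaRG liver cells, with gain or loss fitted relative to DMSO.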

[6] = read-out: sulfotransferase 2A1 (SULT2A1), SULT2A1 (gene 6822); test: LTEA_HepaRG_SULT2A1: Life Technologies and Expression Analysis (LTEA) Assay for sulfotransferase 2A1 (SULT2A1) using HepaRG (AID 2283531); details: mRNA level, 48 h; actives raise or lower the signal
In short: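 Expression change of SULT2A1, by qRT-PCR with three housekeeping-gene normalization, was scored bidirectionally versus DMSO. Cells: differentiated HepaRG, dosed in duplicate for 48 h across 8 points, highest 100 µM, half-log dilution, 0.5% DMSO.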

[7] = read-out: Transforming Growth Factor (TGFA), TGFA (gene 7039); test: LTEA_HepaRG_TGFA: Life Technologies and Expression Analysis (LTEA) Assay for Transforming Growth Factor (TGFA) using HepaRG (AID 2283532); details: mRNA level, 48 h; actives raise or lower the signal
In short: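 HepaRG (human liver line), 48 h exposure, 8 conc. half-log down from 100 uM, 0.5% DMSO vehicle, duplicates; serum-free induction medium. TGFA mRNA by TaqMan qRT-PCR, ACTB/GAPDH/POLR2A normalization; gain/loss fit vs DMSO.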

[8] = read-out: Transforming Growth Factor (TGFB1), TGFB1 (gene 7040); test: LTEA_HepaRG_TGFB1: Life Technologies and Expression Analysis (LTEA) Assay for Transforming Growth Factor (TGFB1) Transporter using HepaRG (AID 2283533); details: mRNA level, 48 h; actives raise or lower the signal
In short: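 TGFB1 transcript measured by qRT-PCR with normalisation to three housekeeping genes (ACTB, GAPDH, POLR2A); human HepaRG line treated in duplicate for 48 hr with an 8-point series topping at 100 uM, 0.5% DMSO vehicle, bidirectionally fitted.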

[9] = read-out: TIMP1, TIMP1 (gene 7076); test: LTEA_HepaRG_TIMP1: Life Technologies and Expression Analysis (LTEA) Assay for TIMP1 using HepaRG (AID 2283534); details: mRNA level, 48 h; actives raise or lower the signal
In short: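 Bidirectional change in TIMP1 transcript versus 0.5% DMSO, measured by TaqMan qRT-PCR with three housekeeping genes for normalization. HepaRG human liver cells dosed 48 h in duplicate, top concentration 100 uM with half-log dilutions.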

[10] = read-out: Thyroid Hormone Responsive (THRSP), THRSP (gene 7069); test: LTEA_HepaRG_THRSP: Life Technologies and Expression Analysis (LTEA) Assay for Thyroid Hormone Responsive (THRSP) using HepaRG (AID 2283536); details: mRNA level, 48 h; actives raise or lower the signal
In short: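 mRNA induction or loss relative to 0.5% DMSO vehicle was fitted bidirectionally across an eight-point curve whose highest exposure was 100 uM. Human HepaRG liver cells received chemicals in duplicate over 48 h before RNA extraction.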

[11] = read-out: Cellular tumor antigen p53 (Homo sapiens) (UniProt P04637); test: LTEA_HepaRG_TP53: Life Technologies and Expression Analysis (LTEA) Assay for Tumor Protein P53 (TP53) using HepaRG (AID 2283537); details: mRNA level, 48 h; actives raise or lower the signal
In short: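 Read-out is TP53 transcript level by microfluidic qRT-PCR, normalised to three housekeeping genes and fitted bidirectionally against DMSO. Human HepaRG cells received compounds for 48 h, highest concentration 100 uM.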

[12] = read-out: UDP glucuronosyltransferase (UGT1A6), UGT1A6 (gene 54578); test: LTEA_HepaRG_UGT1A6: Life Technologies and Expression Analysis (LTEA) Assay for UDP glucuronosyltransferase (UGT1A6) using HepaRG (AID 2283539); details: mRNA level, 48 h; actives raise or lower the signal
In short: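 Expression was quantified by TaqMan qRT-PCR on Fluidigm arrays with ACTB/GAPDH/POLR2A normalization and bidirectional fitting against 0.5% DMSO. HepaRG cells (~100,000/well) were treated in duplicate for 48 h at eight half-log concentrations up to 100 uM in serum-free induction medium.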

[13] = read-out: X-box binding protein 1 (XBP1), XBP1 (gene 7494); test: LTEA_HepaRG_XBP1: Life Technologies and Expression Analysis (LTEA) Assay for X-box binding protein 1 (XBP1) using HepaRG (AID 2283540); details: mRNA level, 48 h; actives raise or lower the signal
In short: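 XBP1 transcript by qRT-PCR (housekeeping-normalized: ACTB, GAPDH, POLR2A) after 48 h chemical treatment of HepaRG cells, 8-point half-log series topping at 100 uM, vehicle 0.5% DMSO. Gain and loss of signal fitted relative to DMSO.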

[14] = LTEA_HepaRG_LDH_cytotoxicity: Cytotoxicity Assessment in the Life Technologies and Expression Analysis (LTEA) Assay (AID 2283563; active means hit-call score of the fitted dose curve at least 0.9, where 1 is the maximum;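 on AC50: LDH activity released into spent culture medium as a marker of cell death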)
In short: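 LDH release into culture medium read after 48 h chemical treatment of HepaRG cells. Duplicate wells, eight-point half-log series topping at 100 uM, 0.5% DMSO vehicle and baseline.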

[15] = TOX21_p53_BLA_p2_viability: Viability Assessment in the Tox21 HCT-116 p53 Agonism Beta-lactamase Assay, Phase 2 (AID 2283591; active means hit-call score of the fitted dose curve at least 0.9, where 1 is the maximum;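 further: compound exposure lasted 16 h at 37 °C; actives lower the ATP signal meaning cytotoxicity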)
In short: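 Cytotoxicity readout: CellTiter-Glo ATP luminescence, 30 min at room temperature, after the beta-lactamase read. Cells were HCT116 exposed 16 h at 37C to compounds pin-transferred at 217-fold dilution from DMSO stocks.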

[16] = target: Cellular tumor antigen p53 (Homo sapiens) (UniProt P04637); test: TOX21_p53_BLA_p2_ratio: Tox21 HCT-116 p53 Agonism Beta-lactamase Assay, Ratio, Phase 2 (AID 2283592; active means hit-call score of the fitted dose curve at least 0.9, where 1 is the maximum)
In short: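 Gain-of-signal p53 agonism was scored from the beta-lactamase FRET ratio (460/530 nm, 405 nm excitation) in HCT116 cells treated 16 h at 37C, 5% CO2, with DMSO serving as negative control and baseline.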

[17] = TOX21_p53_BLA_p3_viability: Viability Assessment in the Tox21 HCT-116 p53 Agonism Beta-lactamase Assay, Phase 3 (AID 2283593; active means hit-call score of the fitted dose curve at least 0.9, where 1 is the maximum;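 further: cells exposed to compound for 16 h before reading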)
In short: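 Cellular ATP was quantified by CellTiter-Glo luminescence, read after 30 min at room temperature. Beforehand, HCT116 cells (4000/well) received compound 5 h post-seeding, 217-fold diluted from DMSO, then incubated 16 h at 37C.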

[18] = ATG_XTT_Cytotoxicity: Cytotoxicity Assessment in the Attagene TRANS-FACTORIAL HepG2 Assay (AID 2283584; active means hit-call score of the fitted dose curve at least 0.9, where 1 is the maximum)
In short: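 Viability endpoint from XTT after 24 h chemical exposure of reporter-transfected human HepG2 liver cells; signal loss fitted relative to DMSO negative control.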

Measured: AC50

Chain of Signal transducer and activator of transcription 3 (Homo sapiens) (P40763 whole entry, looked up): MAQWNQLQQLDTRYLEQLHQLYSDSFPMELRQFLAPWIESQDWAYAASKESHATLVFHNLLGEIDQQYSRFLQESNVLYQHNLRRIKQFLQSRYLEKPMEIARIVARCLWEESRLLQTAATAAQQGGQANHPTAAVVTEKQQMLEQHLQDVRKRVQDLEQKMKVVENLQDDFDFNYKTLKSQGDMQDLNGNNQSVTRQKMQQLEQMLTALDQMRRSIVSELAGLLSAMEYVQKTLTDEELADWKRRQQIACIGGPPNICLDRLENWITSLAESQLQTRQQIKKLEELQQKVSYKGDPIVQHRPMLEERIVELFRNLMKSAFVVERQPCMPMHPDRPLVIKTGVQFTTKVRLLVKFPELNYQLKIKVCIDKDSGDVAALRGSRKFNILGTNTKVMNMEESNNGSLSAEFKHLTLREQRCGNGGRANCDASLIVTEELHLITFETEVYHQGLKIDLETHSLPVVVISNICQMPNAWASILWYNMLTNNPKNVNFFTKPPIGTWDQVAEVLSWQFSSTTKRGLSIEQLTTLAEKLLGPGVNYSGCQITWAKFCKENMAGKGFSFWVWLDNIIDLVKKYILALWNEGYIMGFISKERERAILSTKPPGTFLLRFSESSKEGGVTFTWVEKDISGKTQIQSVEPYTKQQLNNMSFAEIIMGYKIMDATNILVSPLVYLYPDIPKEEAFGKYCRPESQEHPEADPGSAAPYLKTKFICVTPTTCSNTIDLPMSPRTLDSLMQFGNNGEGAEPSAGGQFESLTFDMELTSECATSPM
Chain of Cellular tumor antigen p53 (Homo sapiens) (P04637 whole entry, looked up): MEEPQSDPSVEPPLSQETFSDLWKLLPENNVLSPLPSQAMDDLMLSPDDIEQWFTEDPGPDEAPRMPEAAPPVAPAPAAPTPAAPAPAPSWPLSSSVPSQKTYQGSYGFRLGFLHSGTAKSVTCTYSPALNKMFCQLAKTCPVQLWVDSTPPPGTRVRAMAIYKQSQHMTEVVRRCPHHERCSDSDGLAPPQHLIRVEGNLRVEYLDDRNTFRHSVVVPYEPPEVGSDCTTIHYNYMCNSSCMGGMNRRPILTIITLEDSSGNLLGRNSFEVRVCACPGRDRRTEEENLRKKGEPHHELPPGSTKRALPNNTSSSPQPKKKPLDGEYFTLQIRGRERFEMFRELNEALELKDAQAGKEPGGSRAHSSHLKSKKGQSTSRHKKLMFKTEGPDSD
Chain of Nuclear factor erythroid 2-related factor 2 (Homo sapiens) (Q16236 whole entry, looked up): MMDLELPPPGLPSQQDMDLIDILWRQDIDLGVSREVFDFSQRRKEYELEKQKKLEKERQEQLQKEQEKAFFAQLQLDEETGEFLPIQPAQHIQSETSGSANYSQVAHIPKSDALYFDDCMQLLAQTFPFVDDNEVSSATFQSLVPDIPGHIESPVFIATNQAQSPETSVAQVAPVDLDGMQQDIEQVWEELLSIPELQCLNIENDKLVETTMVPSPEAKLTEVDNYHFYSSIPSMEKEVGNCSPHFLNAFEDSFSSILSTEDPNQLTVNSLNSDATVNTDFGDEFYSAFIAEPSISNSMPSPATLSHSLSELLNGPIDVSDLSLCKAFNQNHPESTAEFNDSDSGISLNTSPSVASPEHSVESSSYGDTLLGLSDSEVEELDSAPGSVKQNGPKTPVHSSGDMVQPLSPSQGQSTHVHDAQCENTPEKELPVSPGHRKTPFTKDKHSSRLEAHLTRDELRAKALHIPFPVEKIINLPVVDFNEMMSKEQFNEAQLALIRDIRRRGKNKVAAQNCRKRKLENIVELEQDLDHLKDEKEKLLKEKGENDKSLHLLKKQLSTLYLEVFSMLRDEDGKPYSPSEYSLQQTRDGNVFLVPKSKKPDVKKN

Fc1ccc(Oc2ccnc3cc(Cl)cc(Cl)c23)cc1
active: [8] 50 µM | [10] 76.2 µM | [16] 79.3 µM
not listed: [18]
inactive: all other assays above

CC1=C(C(=O)Nc2ccccc2)SCCO1
active: [10] 17 µM
not listed: [18]
inactive: all other assays above

CCNc1nc(Cl)nc(NCC)n1
not listed: [18]
inactive: all other assays above

CNC(=S)S
inactive: all assays above

O=C(O)c1nc(Cl)ccc1Cl
not listed: [18]
inactive: all other assays above

CC1COC(Cn2cncn2)(c2ccc(Oc3ccc(Cl)cc3)cc2Cl)O1 (stereo not given)
inactive: [1] | [4] | [13] | [17]
active: [2] 19.7 µM | [3] 84.8 µM | [5] 12.8 µM | [6] 19.6 µM | [7] 13.6 µM | [8] 89.8 µM | [9] 77 µM | [10] 7.86 µM | [11] 11.6 µM | [12] 63.9 µM | [14] 58.7 µM | [15] 78.7 µM | [16] 21.4 µM

Cc1c(F)c(F)c(COC(=O)C2C(/C=C(\Cl)C(F)(F)F)C2(C)C)c(F)c1F (stereo not given)
not listed: [18]
inactive: all other assays above
